Results: PubChem BioAssay (NCATS)
Records with an inconclusive call do not appear. Active and inactive are the calls of the source. Calls come from the whole dose curve; as a rule, active = well fitted curve in the direction sought with a large enough effect; inconclusive = small, poorly fitted or top-dose-only effect, or another doubt; inactive = no such curve, though single readings can be large; an effect the other way counts as inactive or inconclusive.

Columns and labels:
[1] = test system: Zika virus NS2B-NS3 protease (unlinked complex); test: Primary screen GU Rhodamine qHTS for Zika virus inhibitors: Unlinked NS2B-NS3 protease assay (AID 1347159); note: nearly all actives have a fitted effect of over 60% in size
In short: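 Percent inhibition derives from the 15-min fluorescence change (ex 480, em 540 nm), normalized to no-enzyme and no-inhibitor wells. Reactions contained 25 nM NS2B-NS3 complex and 1.5 microM substrate in 10 mM Tris-HCl pH 8.0.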

[2] = test system: Zika virus NS2B-NS3 protease (linked construct); test: Primary screen NINDS Rhodamine qHTS for Zika virus inhibitors (AID 1347160); note: nearly all actives have a fitted effect of over 55% in size
In short: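 In 10 mM Tris-HCl pH 8.0 containing 0.01% Tween 20, linked NS2B-NS3 protease (25 nM final) is exposed to test compounds for 15 min. Cleavage of 1.5 microM Rhodamine110 substrate is tracked by fluorescence over 15 min.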

[3] = molecular target: Calcium and integrin-binding protein 1 (Homo sapiens) (UniProt Q99828); test: Primary qHTS for Identification of Calcium Integrin Binding Protein 1 (CIB1) Competitor (AID 1508620);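 note: GST tagged CIB1 binding a fluorescein labelled alphaIIb integrin peptide tracer; top concentration of the series differs between compounds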
Sequence of Calcium and integrin-binding protein 1 (Homo sapiens) (Q99828 whole entry, looked up): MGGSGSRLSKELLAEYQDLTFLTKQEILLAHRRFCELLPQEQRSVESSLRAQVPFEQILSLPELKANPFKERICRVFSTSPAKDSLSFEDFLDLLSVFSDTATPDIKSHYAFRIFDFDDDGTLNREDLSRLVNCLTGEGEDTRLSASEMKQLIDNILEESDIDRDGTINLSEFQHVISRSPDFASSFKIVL
In short: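 Fluorescence polarization competition: CIB1-GST (1 uM final) preincubated with compound 15 min at room temperature, then FITC-labeled alphaIIb peptide (100 nM final) added for another 15 min. Polarization read at Ex 480/Em 540.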

[4] = Primary qHTS for inhibitors of nuclear receptor binding SET domain protein 2 (NSD2) in an isogenic RCH-ACV NSD2 p.E1099K mutant (9B) (AID 1645876); note: nearly all actives have a fitted effect of over 70% in size; note: potency is the fitted concentration of half-maximal effect
[5] = Primary qHTS for inhibitors of nuclear receptor binding SET domain protein 2 (NSD2) in an RCH-ACV wild type WT cells (2C) (AID 1645877); note: nearly all actives have a fitted effect of over 70% in size; note: potency is the fitted concentration of half-maximal effect
[6] = molecular target: Glutathione peroxidase 1 (Homo sapiens) (UniProt P07203); test: Primary qHTS Assay for Inhibitors of Recombinant Selenoprotein Glutathione Peroxidase 1 (GPX1) (AID 1845191); note: nearly all actives have a fitted effect of over 65% in size
Sequence of Glutathione peroxidase 1 (Homo sapiens) (P07203 whole entry, looked up): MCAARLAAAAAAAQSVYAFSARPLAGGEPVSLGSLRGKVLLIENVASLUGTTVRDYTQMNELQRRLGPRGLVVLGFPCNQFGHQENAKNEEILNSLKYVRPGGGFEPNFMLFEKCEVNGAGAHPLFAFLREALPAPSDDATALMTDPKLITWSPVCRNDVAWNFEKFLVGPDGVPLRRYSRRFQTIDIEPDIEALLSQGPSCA
In short: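 Recombinant GPX1 (10 nM final) was preincubated with compound for 30 min at room temperature, then reacted with 1 mM GSH, 0.5 mM CHP, 0.5 mM NADPH and 100 nM glutathione reductase; NADPH fluorescence (340/450 nm) was read at 0 and 15 min.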

[7] = molecular target: Phospholipid hydroperoxide glutathione peroxidase GPX4 (Homo sapiens) (UniProt P36969); test: Primary qHTS Assay for Inhibitors of Recombinant Selenoprotein Glutathione Peroxidase 4 (GPX4) (AID 1845192); conditions: outcome: dose series up to 50 µM unless noted; note: nearly all actives have a fitted effect of over 65% in size
Sequence of Phospholipid hydroperoxide glutathione peroxidase GPX4 (Homo sapiens) (P36969 whole entry, looked up): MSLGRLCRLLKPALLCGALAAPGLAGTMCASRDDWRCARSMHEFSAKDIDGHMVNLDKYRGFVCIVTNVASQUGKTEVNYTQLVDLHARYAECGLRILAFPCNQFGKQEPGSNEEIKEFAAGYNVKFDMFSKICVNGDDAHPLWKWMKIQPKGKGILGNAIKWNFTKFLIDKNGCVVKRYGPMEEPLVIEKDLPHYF
In short: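 GR-coupled readout: 100 nM GR, 1 mM GSH, 0.5 mM NADPH; NADPH fluorescence (ex 340/em 450 nm) read at t=0 and after 15 min RT. GPX4 200 nM, preincubated 30 min with compound; substrate 0.5 mM CHP.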

[8] = molecular target: Luciferin 4-monooxygenase (Photinus pyralis) (UniProt P08659); test: Primary firefly luciferase (FLuc) qHTS assay for identification of artifact compounds. (AID 1845220); note: nearly all actives have a fitted effect of over 60% in size
In short: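 qHTS, 15 min compound preincubation with substrate (10 uM luciferin, 10 uM ATP) at RT, then 10 nM FLuc; 5 min; luminescence; % inhibition vs no-enzyme/DMSO controls, 4-parameter Hill fit.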

[9] = test system: Nanoluciferase (engineered Oplophorus gracilirostris luciferase); test: Primary Nanoluciferase (NLuc) qHTS assay for identification of artifact compounds. (AID 1845222)
In short: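 Luminescence read-out of secreted NLuc in S16 cell conditioned medium (1:55); compounds tested with 15 min RT preincubation, then Nano-Glo substrate 1:100, 5 min. % inhibition vs no-enzyme and DMSO controls, 4-parameter Hill fit.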

[10] = Primary redox qHTS assay for identification of artifact compounds. (AID 1845223)
In short: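 Amplex Red (25 uM) and HRP (250 mU/mL) in HBSS, with compounds for 15 min, then 250 uM DTT for 30 min, room temperature, dark. Fluorescence 525/598 nm read; normalized to DMSO and 10 uM DA3003; Hill fit.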

[11] = test system: C33A; test: Primary qHTS to identify gynecologic anti-cancer compounds using libraries of approved drugs and bioactive compounds (AID 1345084); conditions: Gynecologic cancer cell panel viability, ATPlite luminescence, 48 h; series mostly up to 57.5 µM; note: nearly all actives have a fitted effect of over 55% in size; note: potency is the fitted concentration of half-maximal effect
In short: (§1)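 Cytotoxicity screen measuring ATP content by luciferase luminescence. Each compound is applied at five concentrations for 48 h at 37 C with 5% CO2.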

[12] = test system: CASKI; test: as above; conditions: Gynecologic cancer cell panel viability, ATPlite luminescence, 48 h; series mostly up to 57.5 µM
In short: as §1

[13] = test system: Es-2; test: as above; conditions: Gynecologic cancer cell panel viability, ATPlite luminescence, 48 h; series mostly up to 57.5 µM
In short: as §1

[14] = test system: HeLa; test: as above; conditions: Gynecologic cancer cell panel viability, ATPlite luminescence, 48 h; series mostly up to 57.5 µM
In short: as §1

[15] = test system: Hek293T; test: as above; conditions: Gynecologic cancer cell panel viability, ATPlite luminescence, 48 h, control line for the selectivity index; series mostly up to 57.5 µM
In short: as §1

[16] = test system: JEG-3; test: as above; conditions: Gynecologic cancer cell panel viability, ATPlite luminescence, 48 h; series mostly up to 57.5 µM
In short: as §1

[17] = test system: OV90; test: as above; conditions: Gynecologic cancer cell panel viability, ATPlite luminescence, 48 h; series mostly up to 57.5 µM
In short: as §1

[18] = test system: PA-1; test: as above; conditions: Gynecologic cancer cell panel viability, ATPlite luminescence, 48 h; series mostly up to 57.5 µM
In short: as §1

[19] = test system: Tov-21-G; test: as above; conditions: Gynecologic cancer cell panel viability, ATPlite luminescence, 48 h; series mostly up to 57.5 µM
In short: as §1

[20] = test system: Tov112D; test: as above; conditions: Gynecologic cancer cell panel viability, ATPlite luminescence, 48 h; series mostly up to 57.5 µM
In short: as §1

Measured: Potency

C[N+]1(C)[C@@H]2CC[C@H]1CC(OC(=O)C(O)c1ccccc1)C2 (stereo not given in full)
inactive: all assays above

CC1CCCC(SCC(O)C(=O)O)CC(=O)c2c(O)cc(O)cc2CC(=O)O1 (stereo not given)
active: [4] 6.32 µM | [5] 3.55 µM
not listed: [1] | [11] | [12] | [13] | [15] | [18] | [20]
inactive: all other assays above

Cc1cc(C)c(-c2csc(NC(=O)c3ccccc3)n2)c(C)c1
active: [4] 4.09 µM | [5] 4.09 µM
not listed: [1] | [3] | [11] | [12] | [15] | [18] | [20]
inactive: all other assays above

Cc1cc(N=Nc2ccc(S(=O)(=O)Nc3ccccn3)cc2)c(N)cc1O
inactive: [1] | [2] | [6] | [11] | [16]
active: [4] 8.17 µM | [5] 5.78 µM | [14] 4.47 µM | [18] 8.91 µM
